# The whole screen tested about 190,000 compounds, of which about 4,100 (2.2%) were called active. The list comes from a sample in which actives are over-represented; it also holds similar structures and randomly drawn compounds. Unmarked numbers belong to inactive results.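 Rule for the calls: active = thallium flux slope and its plate-corrected score both differing from the plate sample mean at a set confidence after two filtering rounds, in either direction; inactive = the rest.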
# Molecular target: Solute carrier family 12 member 5 (Homo sapiens) (UniProt Q9H2X9)
# Test: modulation of human KCC2 ion transport – cell-based, HEK293 KCC2, FluoZin-2 fluorescence, MLSMR, primary screen (AID 1456);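 note: slope of fluorescence scaled to starting intensity during 10 to 20 s after thallium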
# Details: KCC2 cells, thallium flux FluoZin-2 fluorescence; at 10 µM
# Chain of Solute carrier family 12 member 5 (Homo sapiens) (Q9H2X9 whole entry, looked up): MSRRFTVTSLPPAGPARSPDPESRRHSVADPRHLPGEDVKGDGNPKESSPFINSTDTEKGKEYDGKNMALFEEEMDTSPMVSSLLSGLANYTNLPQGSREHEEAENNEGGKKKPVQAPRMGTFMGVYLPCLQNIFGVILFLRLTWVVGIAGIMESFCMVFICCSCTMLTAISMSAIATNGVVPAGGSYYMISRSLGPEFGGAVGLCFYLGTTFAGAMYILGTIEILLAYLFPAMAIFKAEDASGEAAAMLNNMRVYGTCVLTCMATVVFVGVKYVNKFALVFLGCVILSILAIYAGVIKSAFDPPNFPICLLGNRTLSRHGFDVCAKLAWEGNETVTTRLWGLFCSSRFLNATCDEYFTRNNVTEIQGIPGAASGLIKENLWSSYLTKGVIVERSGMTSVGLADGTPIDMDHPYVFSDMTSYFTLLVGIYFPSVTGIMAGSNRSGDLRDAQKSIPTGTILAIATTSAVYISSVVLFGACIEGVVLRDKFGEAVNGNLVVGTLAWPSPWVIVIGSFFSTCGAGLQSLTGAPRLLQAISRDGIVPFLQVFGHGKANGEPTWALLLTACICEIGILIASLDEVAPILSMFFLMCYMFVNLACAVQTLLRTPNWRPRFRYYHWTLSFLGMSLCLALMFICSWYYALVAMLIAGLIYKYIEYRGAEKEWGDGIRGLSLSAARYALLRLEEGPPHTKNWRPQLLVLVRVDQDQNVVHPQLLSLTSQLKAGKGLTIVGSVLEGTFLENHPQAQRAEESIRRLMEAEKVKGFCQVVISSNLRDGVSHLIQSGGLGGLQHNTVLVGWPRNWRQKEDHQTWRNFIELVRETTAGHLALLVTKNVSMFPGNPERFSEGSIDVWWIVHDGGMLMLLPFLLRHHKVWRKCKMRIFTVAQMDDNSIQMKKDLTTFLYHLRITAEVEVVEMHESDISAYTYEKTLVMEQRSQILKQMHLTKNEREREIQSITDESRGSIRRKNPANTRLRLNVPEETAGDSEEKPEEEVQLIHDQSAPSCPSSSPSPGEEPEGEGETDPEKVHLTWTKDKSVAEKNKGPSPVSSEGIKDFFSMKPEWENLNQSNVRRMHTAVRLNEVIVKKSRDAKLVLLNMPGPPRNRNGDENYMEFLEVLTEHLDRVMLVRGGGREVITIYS
row,Structure (SMILES),B-score of Tl+ flux slope (higher = more flux/activation; lower = inhibition)
1,CNC(=O)c1cc2c(ccc3ccccc32)oc1=N,-0.785
2,O=[N+]([O-])c1ccccc1/C=N/n1c(COc2ccccc2)n[nH]c1=S,24.3 (active)
3,CCC(C)NC(=O)C1c2ccccc2Oc2ccccc21 (configuration not stated),0.329
4,COc1ccc(NC(=O)C2=NNC(=O)CC2)cc1S(=O)(=O)N1CCCCC1,1.01
5,O=C(NCCCN1CCOCC1)c1ccc(N2CCCC2)c([N+](=O)[O-])c1,-0.0166
6,COc1cccc(CC(=O)Nc2ccc(-c3csc(C)n3)cc2)c1,-1.35
7,O=C(Nc1ccc(-c2nnc(-c3ccccc3)o2)cc1)c1ccc(Br)o1,1.83
8,C=CCn1c(=S)sc2c(=O)[nH]c(C)nc21,-0.647
9,NS(=O)(=O)c1ccc(NC2=CC(c3ccc(F)cc3)N(c3ccc(S(N)(=O)=O)cc3)C2=O)cc1 (configuration not stated),-4.18
10,OCCCNc1nccc(-c2cc(Nc3cccc(Cl)c3)ncn2)n1,-0.723
11,O=C(O)C(NS(=O)(=O)c1cccc2nsnc12)c1ccccc1 (configuration not stated),0.0778
12,Cc1oc(C(N)=O)cc1COc1ccc(C(N)=O)cc1,2.17 (active)
13,CSc1nc(-c2ccco2)nn1C(=O)c1ccccc1Cl,-1.08
14,CCCc1nc2c(c(=O)c3ccccc3n2C)c(=O)n1-c1cc(C)cc(C)c1,-2.43
15,COc1ccc(CN2CCNC(=O)C2CC(=O)N(C)Cc2ccccn2)cc1OC (configuration not stated),-0.00917
16,COc1cc(C(=O)Nc2nccs2)cc(OC)c1OC,0.128
17,CCc1nnc(NC(=O)CSc2nc3c(c(=O)n2-c2ccccc2OC)SCC3)s1,-2.34
18,CS(=O)(=O)c1ccc(Cl)c(NC(=O)Nc2ccccc2)c1,-0.0556
19,O=C(CSc1nnc(SCc2ccc(F)cc2)s1)Nc1ccc(C(=O)O)cc1,-2.12
20,Cc1ccc(F)cc1NC(=O)N1CCCN(c2ccc(C(F)(F)F)cn2)CC1,0.46
21,Cc1nc(COc2cccc(Cl)c2)sc1C(=O)/C=C/N(C)C,-0.976
22,O=C(N/N=C/c1coc2ccccc2c1=O)c1cc2ccccc2o1,5.52 (active)
23,COc1ccc(N=Nc2ccc(O)c(P(=O)(c3ccccc3)c3ccccc3)c2)cc1,-0.282
24,NC(=O)c1c(Nc2nc3c(F)cccc3s2)sc2c1CCCC2,-0.0899
25,Fc1ccc(COc2ccc(-c3nnco3)cc2)cc1,-1.14

row,Structure (SMILES),B-score of Tl+ flux slope (higher = more flux/activation; lower = inhibition)
1,S=c1[nH]nc(-c2cc(-c3ccsc3)n[nH]2)n1-c1ccccc1,-0.815
2,COc1ccc(C(=O)Nc2cccc(S(C)(=O)=O)c2)cc1,-0.0335
3,COC(=O)c1sc(NC(=O)c2ccc(OC)cc2OC)nc1C,-0.264
4,Fc1ccccc1/C=N/n1c(-c2cccnc2)n[nH]c1=S,-0.286
5,Cc1ccc(C)c(NC(=O)C(OC(=O)c2ccc(C)s2)c2ccccc2)c1 (configuration not stated),0.676
6,Cn1nc(C(F)(F)F)c(-c2ccc(F)cc2)c1NC(=O)CSCC(=O)O,0.439
7,CC1CCCCN1S(=O)(=O)c1ccc(C(=O)Nc2nnc(-c3cccs3)o2)cc1 (configuration not stated),6.64 (active)
8,O=C(NCCCn1ccnc1)C(=O)NCC1OCCN1S(=O)(=O)c1cc(F)ccc1F (configuration not stated),-0.0662
9,COc1cccc(NC(=O)C(Sc2nc3ccccc3c(=O)n2CC(C)C)c2ccccc2)c1 (configuration not stated),7.69 (active)
10,COc1ccc(NC(=O)N2CCC(Cc3ccccc3)CC2)cc1,-5.5 (active)
11,COc1ccc(NC(=O)CCN2C(=O)/C(=C/c3ccc4c(c3)OCO4)SC2=S)cc1,-1.33
12,O=C(O)c1ccc(/C=N/Nc2nc(N3CCCCC3)nc(N3CCCCC3)n2)cc1,-1.4
13,CSC1=N/C(=C\c2ccc3c(c2)OCO3)C(=O)S1,-0.302
14,O=C(CC1SC(=Nc2ccccc2F)N(CCN2CCOCC2)C1=O)Nc1ccc(F)cc1F (configuration not stated),0.206
15,Cc1csc(=Nc2ccccc2)n1CCO,0.00145
16,COC(=O)c1sc(NC(=S)NC(=O)c2ccc(C)cc2)nc1C,33.9 (active)
17,O=C(CCc1n[nH]c(=O)[nH]c1=O)N/N=C/c1ccc(Br)o1,0.0262
18,O=C(Nc1ccccc1)c1cc2ccccc2[nH]1,-1.8
19,Cc1ccc(C)c(NC(=S)NNC(=O)c2csc(C)c2)c1,6.59 (active)
20,CN1CCN(c2ccc(CNS(=O)(=O)c3cccc(F)c3)cc2)CC1,-0.58
21,COc1ccccc1N1CCN(C(=O)CSc2nnc(-c3ccoc3C)o2)CC1,-1.44
22,CCN1CCN(c2nc(Nc3cccc(F)c3)nc(N)c2[N+](=O)[O-])CC1,-0.953
23,Cn1nnc(NC(=S)NC(=O)c2ccccc2)n1,0.462
24,CC1(C)Cc2ccccc2-c2nnc(-c3cccc(O)c3)n21,-0.616
25,CC1(C)CC(CNCCC(c2ccc(F)cc2)c2ccco2)CCO1 (configuration not stated),-2.25

row,Structure (SMILES),B-score of Tl+ flux slope (higher = more flux/activation; lower = inhibition)
1,COc1ccc(C(=O)NNc2cc(C)nc(NNC(=O)c3ccc(OC)cc3)n2)cc1,-0.94
2,CCn1c(SCC(=O)Nc2sc(C)c(C)c2C#N)nnc1C1CC1,0.253
3,Oc1oc(-c2ccccc2Br)nc1/C=N/c1ccccn1,1.39
4,Cc1cs/c(=N\N=C\c2ccc(O)cc2)n1Cc1ccco1,-4.66 (active)
5,CCCCNC(=O)c1ccc(-n2c(=S)[nH]c3ccccc3c2=O)cc1,1.81
6,CN1CCN(c2ccc(S(=O)(=O)N3CCOCC3)cc2NC(=O)CCc2ccccc2)CC1,0.193
7,CCOC(=O)C1Sc2[nH]c(=O)sc2C(c2ccc(Cl)cc2)C1C(=O)OCC (configuration not stated),-3.93 (active)
8,O=[N+]([O-])c1c(NCCO)cc(Sc2nc3ccccc3s2)c2nonc12,5.33 (active)
9,O=C(c1ccc(OC2CCN(C(=O)c3cccnc3)CC2)cc1)N1CCCCCC1,0.182
10,CCOCCn1c(-c2ccccc2)nc2ccccc21,0.025
11,O=C(COc1ccccc1)N1CCc2ccccc2C1,0.0757
12,O=C(CSc1cccc2cccnc12)N/N=C/c1cccnc1,30.2 (active)
13,COc1cccc(NC(=O)c2ccc(S(=O)(=O)N(C)C)cc2)c1,1.09
14,N/C(=N\OC(=O)Nc1ccccc1)c1ccno1,0.175
15,C/C(=N/NC(=S)Nc1ccccc1)c1ccc2c(c1)OCO2,17.1 (active)
16,O=C(/C=C/Nc1ccc(S(=O)(=O)Nc2cnc3ccccc3n2)cc1)c1cccnc1,-0.253
17,O=C(Nc1ccc(Br)cn1)c1ccc([N+](=O)[O-])o1,0.106
18,CC(=O)Nc1cccc(C(=O)Nc2nc(C)cs2)c1,-0.0712
19,FC(F)(F)Oc1ccc(NC(=S)NCc2ccccc2)cc1,0.0182
20,CCC(=O)N1c2ccccc2NC2=C(C(=O)CCC2)C1c1ccco1 (configuration not stated),1.12
21,O=C(COC(=O)c1ccc(S(=O)(=O)Nc2ccccc2)cc1)NCC1CCCO1 (configuration not stated),0.0831
22,CCCNc1c(N)c(=O)c1=O,0.441
23,O=C(/C=C/c1c(Cl)cccc1Cl)NCc1ccccc1,0.452
24,CC(C)(C)C(=O)NNC(=O)c1ccc(Oc2cc(Cl)cc(Cl)c2)o1,4.1
25,O=[N+]([O-])/C=C1\CCCCCN1,0.62

row,Structure (SMILES),B-score of Tl+ flux slope (higher = more flux/activation; lower = inhibition)
1,CSC1=NCCN1C(=O)Cc1cccc2ccccc12,0.183
2,O=C(Nc1ccc([N+](=O)[O-])cc1)C1CC12CCC2 (configuration not stated),-0.552
3,O=C1CCCCC1C(=O)c1ccccc1 (configuration not stated),0.304
4,CC(CNS(=O)(=O)c1ccc(Br)cc1)CN(C)C (configuration not stated),0.781
5,CCOC(=O)C(=Cc1ccccc1OC)C(=O)OCC,-0.438
6,COC(=O)c1sccc1NC(=O)CSc1ccccc1NS(=O)(=O)c1cc(Cl)ccc1Cl,18.4 (active)
7,COc1ccc(-n2c(=S)[nH]c3sc4c(c3c2=O)CCc2ccccc2-4)cc1,11.6 (active)
8,COC(=O)C1=C(C)N=C2SC(C)C(=O)N2C1/C=C/c1ccccc1 (configuration not stated),0.122
9,O=C(CS(=O)(=O)c1ccc(C(F)(F)F)cn1)NNC(=O)c1ccccc1,-0.101
10,CCO[C@H]1OC(C(=O)NCc2ccccc2)=C[C@@H](c2coc3ccccc3c2=O)[C@@H]1CCCO,-2.75 (active)
11,COC(=O)c1c(-c2cccs2)csc1NC(=O)CSc1ncnc2sc(C)c(C)c12,0.971
12,CCCc1ccc(OCC(=O)NNC(=S)NC(=O)c2ccco2)cc1,28.4 (active)
13,Cc1ccc(-n2[nH]c(C)c(/C=N/N3C(=O)c4cccc5cccc(c45)C3=O)c2=O)cc1,41.4 (active)
14,O=C(NC(=S)Nc1cccc2c(O)cccc12)c1cccc(Br)c1,1.46
15,COc1ccccc1OCc1nc2ccccc2s1,-1.36
16,S=C(NN=C1CCN(Cc2ccccc2)CC1)NC1CCCCC1,-3.5 (active)
17,Cc1ccc(C(O)P(=O)(OC(C)C)c2ccc(N(C)C)cc2)cc1 (configuration not stated),0.0994
18,Cc1ccc(S(=O)(=O)N2CCN(C(=O)COC(=O)c3c(C)noc3C)CC2)c(C)c1,0.177
19,O=C(COc1ccccc1[N+](=O)[O-])N/N=C/c1ccc[nH]1,1.37
20,CC1(C)C=C2[C@H]3CC[C@@H]4[C@@]5(C)CCC(=O)C(C)(C)[C@@H]5CC[C@@]4(C)[C@]3(C)CC[C@@]2(C(=O)O)CC1,5.9 (active)
21,S=c1[nH]nc(Nc2ccccc2)s1,-8.06 (active)
22,COc1cccc(-n2c(=S)[nH]c3c(oc4ccccc43)c2=O)c1,-2.03

# Source: PubChem BioAssay AID1456 (Vanderbilt High Throughput Screening Facility, 2008)
